Assay outcomes (PubChem BioAssay)
Pf growth 48h – inhibits P. falciparum growth in the first generation, 48 h. P. falciparum luciferase growth in erythrocytes, 48 h. Potency, µM (top dose mostly 28.7 µM), hits mostly inhibitors. 310,000 tested, 5.9% active. AID 504832
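Cell-based growth assay: transgenic P. falciparum expressing firefly luciferase, cultured in red cells within RPMI 1640 containing 0.5% w/v Albumax, 24 mM bicarbonate and gentamycin. A drop in luciferase activity indicates inhibition.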
Pf growth 96h – inhibits malaria parasite growth, 96 h; P. falciparum luciferase reporter growth, 96 h; Potency, µM (series often up to 28.7 µM), most hits filed as inhibitors; 320,000 tested, 6.9% active; AID 504834
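Compounds incubated with erythrocytes infected by luciferase-expressing P. falciparum (2% hematocrit, 0.05% parasitemia final) for 96 hours, 37 C in 5% CO2. Growth inhibition scored as decreased luciferase luminescence.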
AMA1 RON2 block – AMA1-RON2 (P. falciparum) interaction inhibition; Potency, µM (highest dose often 58.2 µM), usual class: inhibitors; 360,000 tested, 0.2% active; AlphaScreen AMA1-biotinylated RON2 peptide binding; further: nearly all actives have a fitted effect of over 45% in size
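AMA1 (3D7) with his tag at 25 nM final met compounds first, then biotinylated RON2 peptide at 25 nM; detection used donor plus acceptor beads, 10 µg/mL apiece, read by AlphaScreen after 30 min at room temperature.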
Shiga inhibitor – blocks Shiga toxin action in Vero cells; inhibition, % at 38.7 µM; AID 2315; Vero cells, Shiga toxin protein synthesis inhibition reporter; 290,000 tested, 9.2% active; in the data active means inhibition mostly above about 28%, no sharp cut-off; inactive means mostly below about 43%
CHX counter – counter-screen for Shiga toxin inhibitors: cycloheximide protein synthesis inhibition; cell reporter, cycloheximide protein synthesis inhibition counterscreen; max response, %; 300,000 tested, 12% active; AID 2314; in the data active means max response mostly above about 13%, no sharp cut-off; inactive means mostly below about 14%; further: read at 38.3 µM for the half of the compounds with a filed dose
SARS PLP yeast – SARS-CoV PLP inhibition in yeast | 330,000 tested, 0.19% active | Potency, µM (titrated, usually from 32.9 µM), actives largely listed as activators | AID 485353 | S. cerevisiae expressing SARS-CoV PLpro, growth rescue; calls by dose curve; further: nearly all actives have a fitted effect of over 55% in size
Each line names hits and unclear results; the compound was inactive in the other large screens. Shown are actives, neighbours in structure and some others; about 19% of the full set was active somewhere. Unless noted, the call rests on the fitted dose curve; in most records, active means well fitted curve in the direction sought with a large enough effect; inconclusive means small, poorly fitted or top-dose-only effect, or another doubt; inactive means no such curve, though single readings can be large; an effect the other way counts as inactive or inconclusive.

CC(C)(C)c1ccccc1NC(=O)Nc1nc(C(N)c2ccccc2Cl)cs1 (stereo not drawn)	none (no result: Pf growth 48h, Pf growth 96h, Shiga inhibitor, CHX counter, SARS PLP yeast)
FC(F)(F)c1ccc(C2[C@H]3CN(Cc4ccc(-c5ccccc5)cc4)[C@H](c4ccccc4)C34CC2(c2cccnc2)C4)cc1 (stereo partly drawn)	Pf growth 48h 3.3µM, Pf growth 96h 0.41µM
CCOC(=O)N1CCN(Cc2nc(N)nc(Nc3ccc(Oc4ccccc4)cc3)n2)CC1	Pf growth 48h inconclusive, AMA1 RON2 block inconclusive, CHX counter 15
Cc1cc2n(n1)SC(Nc1ccc(F)cc1)N2 (stereo not drawn)	Shiga inhibitor 41.0, CHX counter 12.8
Cc1ccc(Cl)cc1NC(=O)c1ccc(CSc2nnnn2C)cc1	none (no result: Pf growth 96h)
CCCOc1ccc(CNC(=O)Cn2ncc3ccccc32)cc1	Shiga inhibitor 59, CHX counter 34
Cc1cc(C)c(S(=O)(=O)N2CCN(c3ccc([N+](=O)[O-])c(NCC4CCCO4)c3)CC2)c(C)c1 (stereo not drawn)	Pf growth 96h inconclusive, AMA1 RON2 block inconclusive
C[n+]1c2ccccc2nc2ccc(NCCO)cc21	Pf growth 48h 0.12µM, Pf growth 96h 0.13µM, AMA1 RON2 block 20µM, CHX counter 13
Cc1cc2c(C)nc(N/N=C/c3ccc(F)cc3)nc2o1	CHX counter 18
O=C(Cn1nnc(-c2ccccc2)n1)N1CCCCC1	Pf growth 96h inconclusive, Shiga inhibitor 47, CHX counter 38
Cc1ccccc1NC(=O)c1cnn(-c2ccccc2)c1C	Shiga inhibitor 75, CHX counter 42
COc1ccc(Nc2nccc(-c3cccc(N)c3)n2)cc1	Shiga inhibitor 71, CHX counter 68
C[C@@H]1CN([C@@H](C)CO)S(=O)(=O)c2ccc(Br)cc2O[C@H]1CN(C)C(=O)Nc1ccc2c(c1)OCO2	none (no result: Pf growth 48h, Pf growth 96h, Shiga inhibitor, CHX counter, SARS PLP yeast)
CC1Cc2ccccc2N1Cc1nc2cc(C(F)(F)F)ccc2c(=O)[nH]1 (stereo not drawn)	Pf growth 48h inconclusive, Pf growth 96h inconclusive
Cc1ccc(NCC(=O)N/N=C\c2cccc(O)c2)cc1	CHX counter 17.7
COc1ccc(/C=N/NC(N)=S)cc1	CHX counter 13
CCn1c(COc2ccccc2OC)nc2ccccc21	CHX counter 13
CCN(CC)S(=O)(=O)c1ccc(C(=O)NCc2n[nH]c(=S)n2-c2ccc(Cl)c(Cl)c2)cc1	Pf growth 96h inconclusive
CC(C)Cc1nnc(NC(=O)c2cc3c(s2)CCC3)s1	Shiga inhibitor 54.6, CHX counter 17.3
COc1ccc([C@@H]2C[C@H]3CN(Cc4ccccc4OC)C(=O)[C@]34CCCN24)cc1C	none
N#CCc1c(C#N)c(N)nc(N2CCCC(O)C2)c1C#N (stereo not drawn)	none
CC(=O)c1ccc(NC(=O)CCc2ccc(C)o2)cc1	CHX counter 13
CCCCC(=O)NC(c1ccccc1Cl)c1c(O)ccc2ccccc12 (stereo not drawn)	Pf growth 48h 10µM
O=C(Nc1cccnc1)c1ccc(Cl)c(Cl)c1	Pf growth 48h inconclusive, Pf growth 96h 6.6µM, CHX counter 24 (no result: Shiga inhibitor)
Cc1ccc(NC(=O)C2COc3ccccc3O2)cc1 (stereo not drawn)	Pf growth 96h inconclusive, Shiga inhibitor 105, CHX counter 35
CC(C)CC(=O)NC(=S)Nc1ccc(N2CCCC2)c(Cl)c1	Pf growth 48h 3.3µM, Pf growth 96h inconclusive, Shiga inhibitor 57
CCc1ccc(C(C(=O)NC2CCCC2)N(C(=O)/C=C/C(=O)Nc2cc(C)on2)c2ccccc2C)cc1 (stereo not drawn)	Pf growth 48h inconclusive, Pf growth 96h inconclusive
COCc1cccc(-c2csc(C(O)c3cccc(OC)c3)n2)c1 (stereo not drawn)	none (no result: Pf growth 48h, Pf growth 96h, Shiga inhibitor, CHX counter, SARS PLP yeast)
CCc1ccc(CN(C(=O)c2cc3ccccc3oc2=O)C2CCS(=O)(=O)C2)cc1 (stereo not drawn)	Shiga inhibitor 72, CHX counter 27
C/C(=N\N1CCCCC1)c1ccccc1O	none
O=C(CNS(=O)(=O)c1c(F)cccc1F)NC1CCCc2ccccc21 (stereo not drawn)	none (no result: Pf growth 48h, Pf growth 96h, Shiga inhibitor, CHX counter)
Cc1cc(N2C(=O)C(O)=C(C(=O)c3cc4ccccc4o3)C2c2cccc(Br)c2)no1 (stereo not drawn)	Pf growth 48h inconclusive, Pf growth 96h inconclusive
C/C(=N\N=c1/scc(C)n1Cc1ccco1)c1cccc([N+](=O)[O-])c1	Pf growth 96h inconclusive, CHX counter 18
CC(C)(C)C(=O)NCCCC(=O)O	Pf growth 48h inconclusive (no result: AMA1 RON2 block, Shiga inhibitor, CHX counter, SARS PLP yeast)
Cc1ccc(S(=O)(=O)Nn2c(C)nnc2-n2nc(C)cc2C)cc1	none
O=C(Nc1ccc(N2CCOCC2)cc1)c1csc([C@@H]2O[C@H](CO)[C@H](O)[C@H](O)[C@H]2O)n1	none (no result: Pf growth 48h, Pf growth 96h, Shiga inhibitor, CHX counter, SARS PLP yeast)
CCOc1cccc2oc(-c3ccccc3Cl)cc(=O)c12	Shiga inhibitor active, CHX counter 59 (no result: Pf growth 48h, Pf growth 96h, AMA1 RON2 block, SARS PLP yeast)
COc1ccc(NC(=O)CS(=O)(=O)c2cn(CC(=O)N3CCOCC3)c3ccccc23)cc1OC	Pf growth 96h 7.4µM
COc1cccc(COc2ccc3c(C)cc(=O)oc3c2)c1	Shiga inhibitor 79, CHX counter 31
O=C(COCCOCC(=O)N(c1ccccn1)C1CCCCC1)N(c1ccccn1)C1CCCCC1	none
CN1CCN(C(=O)c2ccccc2NC(=O)c2ccccc2)CC1	Pf growth 96h inconclusive
CC(C)(C)C(=O)Nc1ccc2oc(-c3cc(F)c(F)cc3Cl)nc2c1	CHX counter 42 (no result: Pf growth 96h)
Cc1ccccc1OCC(O)Cn1nnc2ccccc21 (stereo not drawn)	Pf growth 96h inconclusive, Shiga inhibitor 79, CHX counter 50
O=C(Nc1nc(-c2ccccc2)cs1)c1ccccc1NS(=O)(=O)c1ccc(F)cc1	Pf growth 48h 13µM, Pf growth 96h 3.7µM
COc1ccc(CC(=O)NCC2CCCN(Cc3cccc(SC)c3)C2)cc1 (stereo not drawn)	Pf growth 48h inconclusive, Pf growth 96h inconclusive
CC(C)CCCN1C(N(C)C)=NC[C@@H]1Cc1ccccc1	Pf growth 48h inconclusive, Pf growth 96h inconclusive (no result: Shiga inhibitor, CHX counter)
O=C(c1cc(-c2ccc(O)cc2)on1)N1CCCC1	Shiga inhibitor 97, CHX counter 37
CCCCn1c(N)c(N(CCOC)C(=O)COc2ccc(Cl)cc2)c(=O)[nH]c1=O	none
CC1(C)Cc2c(cnn2-c2ccccc2)C(NC(=O)CCCN2CCCC2=O)C1 (stereo not drawn)	none
